MITF inh: inhibitors of human MITF | O75030 | AlphaScreen MITF homodimerization, bead proximity signal | inhibition, % at 2.6 µM | 650,000 compounds, 0.91% hits | AID 1259374; in the data active = inhibition above about 50%;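 also: 0% = vehicle wells with protein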
FBW7 act: activators of human E3 ligase FBW7 | AlphaScreen FBW7–phospho-cyclin E peptide binding, activator screen | 650,000 compounds, 0.13% hits | normalized activity (activation), % at 26.1 µM | Q969H0; in the data active = normalized activity above about 1.9%;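 also: purified mutant Fbw7 with reduced substrate affinity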
TEAD-YAP inh: TEAD-YAP interaction inhibition | HEK-TIYL cells, TEAD-Gal4/YAP UAS-luciferase luminescence | inhibition, % at 9.12 µM | 640,000 compounds, 1.4% hits | AID 1259422; in the data active = inhibition above about 32%;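 also: 0% = median of test compound wells and 100% = reference inhibitor wells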
GPR151 ag: activates the human receptor GPR151 | Q8TDV0 | activation, % at 11.2 µM | AID 1508602 | 650,000 compounds, 1% hits | PathHunter beta-arrestin GPR151 cells, luminescence; in the data active = activation above about 4.9%;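 also: 0% = median of compound wells and 100% = cells with positive control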
Target sequence (Q8TDV0 whole entry, looked up): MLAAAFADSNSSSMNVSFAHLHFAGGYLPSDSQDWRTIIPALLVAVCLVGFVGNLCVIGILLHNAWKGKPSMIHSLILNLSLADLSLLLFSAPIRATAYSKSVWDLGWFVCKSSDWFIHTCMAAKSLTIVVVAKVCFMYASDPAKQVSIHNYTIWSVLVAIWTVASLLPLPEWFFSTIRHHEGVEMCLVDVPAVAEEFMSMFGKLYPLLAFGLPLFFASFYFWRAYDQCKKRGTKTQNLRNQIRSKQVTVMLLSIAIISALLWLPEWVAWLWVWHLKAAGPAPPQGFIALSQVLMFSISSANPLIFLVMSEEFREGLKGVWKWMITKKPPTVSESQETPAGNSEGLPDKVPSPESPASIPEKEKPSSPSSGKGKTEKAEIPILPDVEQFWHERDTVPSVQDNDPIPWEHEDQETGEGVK
MITF inh conf: human MITF inhibition, confirmation; AlphaScreen MITF homodimerization, biotin/His-MITF beads; shares compounds with MITF inh; inhibition, % at 2.6 µM; AID 1259372; 4,700 compounds, 16% hits;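 active = inhibition above a cutoff derived from the DMSO control wells, cut at about 28% in these data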;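 also: 0% = MITF dimer wells with DMSO only; inhibitors lower the bead chemiluminescence by keeping MITF from dimerizing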
AlphaScreen DR: counter-screen: compounds optically interfering with AlphaScreen. shares compounds with MITF inh. AlphaScreen optical interference counterscreen, cell-free. IC50, µM. AID 1259373. 480 compounds, 6% hits; call rule not given here
AlphaScreen intf2: optically interferes with AlphaScreen signal | shares compounds with MITF inh | inhibition, % at 2.6 µM | LysRS AlphaScreen counterscreen, signal interference, triplicate | 4,700 compounds, 7.6% hits | AID 1259376;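 active = inhibition above a cutoff derived from the DMSO control wells, cut at about 30% in these data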
Active calls of the source: *; nt = no result shown; ! = not active in a repeat. Most compounds without a hit are left out; they make up all but 3.5% or so of the library.

SMILES	MITF inh	FBW7 act	TEAD-YAP inh	GPR151 ag	MITF inh conf	AlphaScreen intf2	others
Cc1cc(C)c(OCC(=O)N/N=C/c2ccccc2O)c(C)c1	0	0	-4	1	nt	nt
O=C(c1ccco1)N(Cc1ccco1)C1CCS(=O)(=O)C1 (centres undefined)	-9	0	0	-1	nt	nt
COC(=O)c1ccccc1NC(=O)CCS(=O)(=O)c1ccc(OC)cc1	5	0	-9	2	nt	nt
CC1(C)CC(=O)C2=C(C1)N(c1ccc(Br)cc1)C(N)=C(C#N)C2c1ccc(C(C)(C)C)s1 (centres undefined)	52*	0	-5	-2	16	0
Cc1ccc(-n2c(C)cc(C(=O)COC(=O)c3ccc[nH]c3=O)c2C)cc1	10	0	-30	0	nt	nt
C/C(CC(=O)Nc1ccccc1)=N\NC(=O)CC#N	57*	-1	-9	2	61*	35*
NC(=O)CSc1nnc(-c2ccccc2)n1C1CCCCC1	3	0	-10	0	nt	nt
Cn1c(N2CCN(S(=O)(=O)Cc3ccccc3)CC2)nc2ccccc21	11	0	-6	1	nt	nt
CCC1=C(C(=O)OC)C(c2cccc(OC)c2)n2ncnc2N1 (centres undefined)	-6	0	4	0	nt	nt
CC(C)(C)c1cc(Cl)ccc1OCCn1ccnc1	74*	1	-3	0	5	11
c1ccc(Nc2ccnc(N3CCc4ccccc4C3)n2)cc1	-1	0	-47	-1	nt	nt
CN1CCCN(Cc2c(Cl)cccc2Cl)CC1	63*	0	4	2	1	1
Cc1occc1C(=O)N/N=C/C1CCCCC1	-10	0	-46	-6	nt	nt
CCC1CCCCN1C(=O)Cn1c2ccccc2c(=O)c2ccccc21 (centres undefined)	-1	0	6	0	nt	nt
Cc1[nH]c(=O)[nH]c1C(=O)CCCCC(=O)OCC(=O)Nc1ccccn1	116*	-1	-3	0	118*	97*
CCOC(=O)N1CCN(c2nc(C)nc3sc(C)cc23)CC1	54*	0	6	0	5	21
Cc1c(C(=O)c2ccccc2)oc2ccc(NC(=O)c3cccs3)cc12	5	0	-54	-1	nt	nt
O=[N+]([O-])c1ccccc1CN1CCC(N2CCN(c3ccccc3)CC2)CC1	83*	0	2	0	2	5
CNCC#CCOc1ccc(OC)cc1	41	1	-5	1	nt	nt
Cc1cccc(N2CCN(C(=O)/C=C\C(=O)O)CC2)c1C	69*	0	0	-2	54*	10	AlphaScreen DR=>6.5
CC1CCN(CC(=O)Nc2ccc(C(=O)N3CCCCC3)cc2)CC1	59*	0	-1	1	3	11
CCOC(=O)COc1ccc(/C=C2\Oc3cc(OC)ccc3C2=O)cc1OC	-7	0	-5	2	nt	nt
CN(C)C1(CNCC(=O)Nc2ccc(F)cc2)CCCCC1	80*	0	3	0	-11	-2
Fc1ccc(-c2cnc3ccc(NCc4cccs4)nn23)cc1	-16	0	-4	0	nt	nt
O=C(NNC(=S)NCC1CCCO1)c1ccccn1 (centres undefined)	118*	-2	23	1	116*	100*
SMILES	MITF inh	FBW7 act	TEAD-YAP inh	GPR151 ag	MITF inh conf	AlphaScreen intf2	others
CCCC(=O)C1CCN(C(=O)c2ccc(C(C)(C)C)cc2)CC1	11	1	-45	-1	nt	nt
CCOC(=O)c1ccc(NC(=O)CC2C(=O)N(c3ccc(F)cc3)C(=S)N2CCc2ccc(OC)c(OC)c2)cc1 (centres undefined)	72*!	0	12	0	-7	-4
O=C1N[C@@H](Cc2ccc(O)cc2)C(=O)N2CCN(C(=O)NC3CCCCC3)C[C@H]12	70*	0	-1	-1	69*	-5	AlphaScreen DR=>6.5
CN(C)c1ccc(/C=c2\sc3n(c2=O)C(N)=C(C#N)C(c2ccc(N(C)C)c(Br)c2)C=3C#N)cc1Br (centres undefined)	18	0	-1	0	nt	nt
CCCS(=O)(=O)N1CCN(Cc2ccc(SC)cc2)CC1	44	0	13	2	nt	nt
Cc1cc(C(C)(C)C)ccc1OCCOCCN(C)C	72*	0	12	2	-2	-7
CC(=O)c1ccc(OCCN2CCN(C)CC2)cc1	66*	0	-3	-1	11	20
O=C(COC(=O)c1ccccc1Br)c1cccc([N+](=O)[O-])c1	18	0	-15	-1	nt	nt
C/C(=N\NC(=O)CNC(=O)C(c1ccccc1)c1ccccc1)c1cccc([N+](=O)[O-])c1	2	0	2	0	nt	nt
N#Cc1ccc(NC(=O)CN2C(=O)C3CCCN3C(=O)c3ccccc32)cc1 (centres undefined)	72*	0	-8	0	-23	0
Cc1ccc(S(=O)(=O)NCCc2sc(C)nc2C)cc1	15	0	12	-1	nt	nt
O=C(CN(C(=O)C(=O)Nc1ccc2c(c1)OCO2)c1cccnc1)NC1CCCCC1	6	0	1	0	nt	nt
COc1ccc(CNC(=O)CNCC2(N3CCOCC3)CCCCC2)cc1	55*	0	2	0	-6	-3
CC(=O)N(C)c1ccc(OCC(O)CN2CCN(Cc3ccccc3)CC2)cc1 (centres undefined)	82*	0	-7	1	8	18
Cc1cc(C)n2nc(C(=O)N/N=C/c3ccccc3Oc3ccccc3)nc2n1	14	0	7	-1	nt	nt
Cc1ccc(-c2csc(NC(=O)CSc3nc4nc(C)cc(C)n4n3)n2)cc1	4	0	9	0	nt	nt
O=C1NC(=O)N(C2CCCCC2)C(=O)/C1=C/c1ccc(N2CCOCC2)cc1	0	-1	3	-1	nt	nt
Cc1ccccc1CN1CCN(Cc2cccnc2)CC1	84*	0	3	-1	3	24
CC(=O)Oc1ccc2nc(-c3ccccc3Br)oc(=O)c2c1	12	1	7	-2	nt	nt
CC(C)(C)c1cc(Cl)ccc1OCCN1CCNCC1	59*	0	-6	1	-20	10
Cc1ccc(NC(=O)CSc2nc3c(oc4ccccc43)c(=O)n2C(C)C)cc1C	2	0	16	1	nt	nt
COc1ccc(-c2cnnc(NCCSc3nnnn3C)n2)cc1	6	0	7	3	nt	nt
Cc1cc2oc3c(c(=O)c2cc1C)C(c1cccnc1)N(CCCN(C)C)C3=O (centres undefined)	83*	0	-4	-1	-7	-4
Cc1oc2nc(SCC(=O)NCCCN3CCOCC3)nc(N)c2c1C	-3	0	-6	1	nt	nt
CCC1CCCCN1C(=O)Cn1nc(C)n2c(cc3ccsc32)c1=O (centres undefined)	61*	0	4	0	6	15
O=C(Cn1c(=O)n(-c2ccc(F)cc2)c(=O)c2ccccc21)NCc1ccccc1	9	0	14	1	nt	nt

Screening data (PubChem BioAssay)
